# Results as given in the supplement of paper PMC12645437, “Orthogonal IMiD-Degron Pairs Induce Selective Protein Degradation in Cells” (ACS Chemical Biology, 2025).
# The full ranking holds about 8,300 sequences; the median of “log2 fold change of degron read counts, EGFP-low vs EGFP+ sorted cells (limma voom), compound-induced degradation” is about -1.1, and the highest 2% start at about 3.2. This excerpt belongs to a sample that is enriched for the highest values.
# T1: CRBN, Q96SW2
# T1 chain: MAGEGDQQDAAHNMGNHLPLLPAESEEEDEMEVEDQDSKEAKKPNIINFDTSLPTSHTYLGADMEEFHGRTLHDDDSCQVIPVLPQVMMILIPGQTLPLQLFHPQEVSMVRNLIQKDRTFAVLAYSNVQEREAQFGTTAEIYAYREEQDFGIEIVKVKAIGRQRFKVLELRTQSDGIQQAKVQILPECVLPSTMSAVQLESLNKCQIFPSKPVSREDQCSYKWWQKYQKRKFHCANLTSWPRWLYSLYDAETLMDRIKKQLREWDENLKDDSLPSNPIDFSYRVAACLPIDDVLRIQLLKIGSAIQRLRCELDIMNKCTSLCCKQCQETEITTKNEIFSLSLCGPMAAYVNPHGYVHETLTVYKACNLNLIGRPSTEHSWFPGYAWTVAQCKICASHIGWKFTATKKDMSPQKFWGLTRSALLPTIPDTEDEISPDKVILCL
# Molecular target: T1, CRBN, Q96SW2
# Assay: log2 fold change of degron read counts, EGFP-low vs EGFP+ sorted cells (limma voom), compound-induced degradation; higher = more compound-induced degradation of the degron-EGFP fusion; degrons are variants of IKZF1/3 zinc finger 2; compound dose not given here
# Settings: Jurkat, 18 h
# [1] = compound: compound 19 (5-tert-butyl-thalidomide)
# [2] = compound: compound 22 (5-morpholino-thalidomide)
# [3] = compound: compound 33 (diphenyl IMiD analogue)
# 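Further: pooled lentiviral library of zinc finger degron-EGFP fusions in mCherry-positive Jurkat cells, FACS-sorted after compound exposure, with degron abundance counted by next-generation sequencing.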
Sequence,log2 fold change of degron read counts [1],log2 fold change of degron read counts [2],log2 fold change of degron read counts [3],log2 fold change of degron read counts (compound: thalidomide)
"FICNQCGRSFTQKGNLLRHIKL [46F_47I_49N_50Q_52G_53R_54S_55F_67L_, Q9UKT9]",-3.32,-3.15,-3.35,-3.61
"FACEQCGAKFTQKGNLLRHIKL [46F_47A_49E_50Q_52G_53A_54K_55F_67L_, Q9UKT9]",1.9,-1.51,-3.24,-1.44
"LTCEICGFECTQKGNLLRHIKL [46L_47T_49E_50I_52G_53F_54E_55C_67L_, Q9UKT9]",-0.328,0.102,-0.375,0.759
"FSCPICGHVFTQKGNLLRHIKL [46F_47S_49P_50I_52G_53H_54V_55F_67L_, Q9UKT9]",-2.55,-2.29,-1.52,-1.64
"FLCDVCGAKFTQKGNLLRHIKL [46F_47L_49D_50V_52G_53A_54K_55F_67L_, Q9UKT9]",-1.99,-3.99,-1.78,-0.928
"FLCEICGHCFTQKGNLLRHIKL [46F_47L_49E_50I_52G_53H_54C_55F_67L_, Q9UKT9]",-3.3,-3.75,-3.16,-2.4
"FMCEICGHTFTQKGNLLRHIKL [46F_47M_49E_50I_52G_53H_54T_55F_67L_, Q9UKT9]",-3.32,-4.22,-2.78,-3.14
"LACPICGFNCTQKGNLLRHIKL [46L_47A_49P_50I_52G_53F_54N_55C_67L_, Q9UKT9]",2.23,1.61,1.93,1.49
"LWCPICGFRCTQKGNLLRHIKL [46L_47W_49P_50I_52G_53F_54R_55C_67L_, Q9UKT9]",3.02,3.7,2.31,2.05
"LWCPICGFNCTQKGNLLRHIKL [46L_47W_49P_50I_52G_53F_54N_55C_67L_, Q9UKT9]",2.43,3.5,2.36,1.53
"LDCPICGFNCTQKGNLLRHIKL [46L_47D_49P_50I_52G_53F_54N_55C_67L_, Q9UKT9]",-0.713,-1.04,-0.142,0.706
"LICPICGFRCTQKGNLLRHIKL [46L_47I_49P_50I_52G_53F_54R_55C_67L_, Q9UKT9]",0.753,2.24,1.19,2.84
"LGCPICGFRCTQKGNLLRHIKL [46L_47G_49P_50I_52G_53F_54R_55C_67L_, Q9UKT9]",3.17,2.04,0.549,1.14
"FRCPICGAIFTQKGNLLRHIKL [46F_47R_49P_50I_52G_53A_54I_55F_67L_, Q9UKT9]",-1.29,-0.543,0.89,1.18
"FTCEQCGAQFTQKGNLLRHIKL [46F_47T_49E_50Q_52G_53A_54Q_55F_67L_, Q9UKT9]",-2.06,-1.12,0.532,-0.012
"FFCPICGHVFTQKGNLLRHIKL [46F_47F_49P_50I_52G_53H_54V_55F_67L_, Q9UKT9]",-0.996,-1.35,-1.19,-1.12
"FACPICGHTFTQKGNLLRHIKL [46F_47A_49P_50I_52G_53H_54T_55F_67L_, Q9UKT9]",-2.03,-2.66,-2.44,-2.56
"FKCNVCGAVFTQKGNLLRHIKL [46F_47K_49N_50V_52G_53A_54V_55F_67L_, Q9UKT9]",-2.44,-2.91,-3.25,-2
